Experimental data: the supplement of paper PMC11732987, “Enantioselective OTUD7B fragment discovery through chemoproteomics screening and high-throughput optimisation” (Communications Chemistry, 2025)

How the values were obtained:
Assay in all cases: log2 ratio of Biotin-Ahx-Ub-VS probe labelling (fragment/DMSO); higher = less target engagement (more negative = stronger competition), active = hit call of the paper (q ≤ 0.05, log2 ratio ≤ -1)
Details in all cases: compound concentration: 200 uM; treatment time: 3 h
USP34 = USP34 (UniProt Q70CQ2)
In short: (§1)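 HEK293T lysate in Tris/CHAPS/IGEPAL buffer with protease inhibitors (495 µg per sample) was given fragment at 200 µM or vehicle for 3 h, in triplicate. It then received Biotin-Ahx-Ub-VS at 0.5 µM final for 1 h. Labelled DUBs were NeutrAvidin-enriched, digested with LysC and trypsin, and run by diaPASEF LC-MS/MS. Values are average log2 fragment/vehicle ratios by unpaired t-test on global-median-normalised Spectronaut quantities of proteins with ≥2 unique peptides.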

USP36 = molecular target: T1, USP36 (UniProt Q9P275)
T1 sequence (whole entry): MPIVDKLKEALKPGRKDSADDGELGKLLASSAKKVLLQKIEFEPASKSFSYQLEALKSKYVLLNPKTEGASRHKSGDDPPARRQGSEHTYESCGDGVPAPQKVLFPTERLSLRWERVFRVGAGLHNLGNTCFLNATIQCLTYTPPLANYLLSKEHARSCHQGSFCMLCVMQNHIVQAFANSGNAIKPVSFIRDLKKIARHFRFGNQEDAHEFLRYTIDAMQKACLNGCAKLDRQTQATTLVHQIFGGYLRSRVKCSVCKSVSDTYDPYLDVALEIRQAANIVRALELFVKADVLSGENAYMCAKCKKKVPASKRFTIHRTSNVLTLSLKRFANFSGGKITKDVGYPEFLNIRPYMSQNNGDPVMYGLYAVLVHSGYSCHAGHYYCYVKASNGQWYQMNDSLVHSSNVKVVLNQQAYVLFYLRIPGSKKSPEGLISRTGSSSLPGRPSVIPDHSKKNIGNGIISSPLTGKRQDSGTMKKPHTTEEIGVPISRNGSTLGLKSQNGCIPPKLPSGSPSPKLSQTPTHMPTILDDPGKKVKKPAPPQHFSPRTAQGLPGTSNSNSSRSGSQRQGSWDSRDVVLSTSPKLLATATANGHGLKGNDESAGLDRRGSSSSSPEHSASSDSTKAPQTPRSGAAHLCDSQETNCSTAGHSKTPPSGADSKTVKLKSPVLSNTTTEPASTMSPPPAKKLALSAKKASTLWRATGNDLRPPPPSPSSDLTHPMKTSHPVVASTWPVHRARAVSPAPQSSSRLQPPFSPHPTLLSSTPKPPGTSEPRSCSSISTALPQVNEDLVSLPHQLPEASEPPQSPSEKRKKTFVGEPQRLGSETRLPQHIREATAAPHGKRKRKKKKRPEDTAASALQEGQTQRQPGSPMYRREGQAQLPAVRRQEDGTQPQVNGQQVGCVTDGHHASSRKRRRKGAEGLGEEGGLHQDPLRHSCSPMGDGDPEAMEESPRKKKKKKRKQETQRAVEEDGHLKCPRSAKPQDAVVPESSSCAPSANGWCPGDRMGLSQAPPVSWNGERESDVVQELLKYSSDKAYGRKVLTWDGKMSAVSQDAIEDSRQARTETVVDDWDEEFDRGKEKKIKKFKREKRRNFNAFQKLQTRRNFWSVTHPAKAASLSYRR
In short: as §1

USP38 = molecular target: T2, USP38 (UniProt Q8NB14)
T2 sequence (whole entry): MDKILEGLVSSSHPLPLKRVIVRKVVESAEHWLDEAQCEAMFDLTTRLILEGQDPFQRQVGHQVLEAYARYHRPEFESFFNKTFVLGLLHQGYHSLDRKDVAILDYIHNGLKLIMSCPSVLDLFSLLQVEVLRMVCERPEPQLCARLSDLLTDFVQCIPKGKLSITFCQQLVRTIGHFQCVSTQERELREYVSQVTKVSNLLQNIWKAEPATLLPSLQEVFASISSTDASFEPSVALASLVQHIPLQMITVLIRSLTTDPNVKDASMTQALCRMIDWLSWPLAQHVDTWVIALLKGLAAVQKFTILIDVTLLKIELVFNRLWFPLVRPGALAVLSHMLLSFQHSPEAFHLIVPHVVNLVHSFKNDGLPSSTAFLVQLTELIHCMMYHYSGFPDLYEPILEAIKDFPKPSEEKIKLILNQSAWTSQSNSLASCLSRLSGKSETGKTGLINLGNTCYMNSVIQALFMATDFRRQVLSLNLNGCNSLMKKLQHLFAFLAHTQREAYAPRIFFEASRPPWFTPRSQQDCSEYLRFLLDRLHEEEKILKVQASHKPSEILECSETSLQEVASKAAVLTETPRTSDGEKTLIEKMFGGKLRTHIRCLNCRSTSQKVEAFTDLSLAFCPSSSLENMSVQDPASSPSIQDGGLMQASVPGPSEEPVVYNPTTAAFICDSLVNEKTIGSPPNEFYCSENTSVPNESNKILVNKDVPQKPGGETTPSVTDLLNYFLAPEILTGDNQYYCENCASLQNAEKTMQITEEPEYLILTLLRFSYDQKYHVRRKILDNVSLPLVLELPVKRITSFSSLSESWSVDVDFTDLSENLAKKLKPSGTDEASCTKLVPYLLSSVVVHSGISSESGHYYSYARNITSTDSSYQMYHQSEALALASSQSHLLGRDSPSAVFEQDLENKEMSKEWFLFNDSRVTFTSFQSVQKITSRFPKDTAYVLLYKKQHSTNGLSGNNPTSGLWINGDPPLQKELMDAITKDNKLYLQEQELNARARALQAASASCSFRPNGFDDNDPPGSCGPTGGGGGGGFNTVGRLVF
In short: as §1

USP39 = molecular target: T3, USP39 (UniProt Q53GS9)
T3 sequence (whole entry): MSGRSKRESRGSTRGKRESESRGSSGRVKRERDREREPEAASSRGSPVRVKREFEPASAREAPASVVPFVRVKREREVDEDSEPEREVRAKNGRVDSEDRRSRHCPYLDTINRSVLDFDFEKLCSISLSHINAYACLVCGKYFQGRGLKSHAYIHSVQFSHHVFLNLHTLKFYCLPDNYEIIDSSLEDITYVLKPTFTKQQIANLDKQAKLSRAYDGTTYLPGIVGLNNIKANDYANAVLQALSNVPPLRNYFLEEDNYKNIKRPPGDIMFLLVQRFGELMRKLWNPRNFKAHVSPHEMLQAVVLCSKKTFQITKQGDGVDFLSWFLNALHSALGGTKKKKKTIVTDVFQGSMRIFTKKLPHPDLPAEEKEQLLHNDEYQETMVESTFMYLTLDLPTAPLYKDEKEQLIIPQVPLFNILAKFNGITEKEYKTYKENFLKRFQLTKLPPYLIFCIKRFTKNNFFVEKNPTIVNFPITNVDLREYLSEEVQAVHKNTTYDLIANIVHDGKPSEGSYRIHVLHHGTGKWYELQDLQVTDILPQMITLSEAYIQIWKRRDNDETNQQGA
In short: as §1

USP4 = molecular target: T4, USP4 (UniProt Q13107)
T4 sequence (whole entry): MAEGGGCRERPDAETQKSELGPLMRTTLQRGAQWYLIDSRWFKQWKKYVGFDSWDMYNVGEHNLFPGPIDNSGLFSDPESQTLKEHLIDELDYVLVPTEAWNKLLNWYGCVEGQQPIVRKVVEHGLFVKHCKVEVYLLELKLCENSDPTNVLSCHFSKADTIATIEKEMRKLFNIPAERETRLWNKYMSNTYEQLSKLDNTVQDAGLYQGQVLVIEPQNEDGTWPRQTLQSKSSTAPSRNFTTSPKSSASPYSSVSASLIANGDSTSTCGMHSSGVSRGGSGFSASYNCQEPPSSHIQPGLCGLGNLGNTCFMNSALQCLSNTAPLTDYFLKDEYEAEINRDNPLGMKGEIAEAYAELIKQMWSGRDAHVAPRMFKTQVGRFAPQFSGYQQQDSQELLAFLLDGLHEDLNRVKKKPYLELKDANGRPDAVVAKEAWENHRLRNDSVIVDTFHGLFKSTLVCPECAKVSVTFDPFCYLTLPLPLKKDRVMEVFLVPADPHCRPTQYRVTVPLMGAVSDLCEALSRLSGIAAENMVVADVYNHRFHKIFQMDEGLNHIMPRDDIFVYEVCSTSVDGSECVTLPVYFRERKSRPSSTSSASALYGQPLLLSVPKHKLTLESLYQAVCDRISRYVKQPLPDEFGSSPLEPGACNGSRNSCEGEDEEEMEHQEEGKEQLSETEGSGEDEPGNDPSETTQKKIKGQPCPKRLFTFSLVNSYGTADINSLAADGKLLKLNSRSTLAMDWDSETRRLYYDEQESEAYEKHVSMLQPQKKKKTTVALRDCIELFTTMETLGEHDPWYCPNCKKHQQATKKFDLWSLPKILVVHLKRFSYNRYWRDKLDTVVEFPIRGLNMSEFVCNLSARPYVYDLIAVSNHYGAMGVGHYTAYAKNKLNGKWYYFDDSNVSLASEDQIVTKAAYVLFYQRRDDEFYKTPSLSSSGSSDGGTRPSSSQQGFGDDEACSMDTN
In short: as §1

Measured: log2 ratio of Biotin-Ahx-Ub-VS probe labelling

USP34, sequence (Q70CQ2 whole entry, the tested form may be a part): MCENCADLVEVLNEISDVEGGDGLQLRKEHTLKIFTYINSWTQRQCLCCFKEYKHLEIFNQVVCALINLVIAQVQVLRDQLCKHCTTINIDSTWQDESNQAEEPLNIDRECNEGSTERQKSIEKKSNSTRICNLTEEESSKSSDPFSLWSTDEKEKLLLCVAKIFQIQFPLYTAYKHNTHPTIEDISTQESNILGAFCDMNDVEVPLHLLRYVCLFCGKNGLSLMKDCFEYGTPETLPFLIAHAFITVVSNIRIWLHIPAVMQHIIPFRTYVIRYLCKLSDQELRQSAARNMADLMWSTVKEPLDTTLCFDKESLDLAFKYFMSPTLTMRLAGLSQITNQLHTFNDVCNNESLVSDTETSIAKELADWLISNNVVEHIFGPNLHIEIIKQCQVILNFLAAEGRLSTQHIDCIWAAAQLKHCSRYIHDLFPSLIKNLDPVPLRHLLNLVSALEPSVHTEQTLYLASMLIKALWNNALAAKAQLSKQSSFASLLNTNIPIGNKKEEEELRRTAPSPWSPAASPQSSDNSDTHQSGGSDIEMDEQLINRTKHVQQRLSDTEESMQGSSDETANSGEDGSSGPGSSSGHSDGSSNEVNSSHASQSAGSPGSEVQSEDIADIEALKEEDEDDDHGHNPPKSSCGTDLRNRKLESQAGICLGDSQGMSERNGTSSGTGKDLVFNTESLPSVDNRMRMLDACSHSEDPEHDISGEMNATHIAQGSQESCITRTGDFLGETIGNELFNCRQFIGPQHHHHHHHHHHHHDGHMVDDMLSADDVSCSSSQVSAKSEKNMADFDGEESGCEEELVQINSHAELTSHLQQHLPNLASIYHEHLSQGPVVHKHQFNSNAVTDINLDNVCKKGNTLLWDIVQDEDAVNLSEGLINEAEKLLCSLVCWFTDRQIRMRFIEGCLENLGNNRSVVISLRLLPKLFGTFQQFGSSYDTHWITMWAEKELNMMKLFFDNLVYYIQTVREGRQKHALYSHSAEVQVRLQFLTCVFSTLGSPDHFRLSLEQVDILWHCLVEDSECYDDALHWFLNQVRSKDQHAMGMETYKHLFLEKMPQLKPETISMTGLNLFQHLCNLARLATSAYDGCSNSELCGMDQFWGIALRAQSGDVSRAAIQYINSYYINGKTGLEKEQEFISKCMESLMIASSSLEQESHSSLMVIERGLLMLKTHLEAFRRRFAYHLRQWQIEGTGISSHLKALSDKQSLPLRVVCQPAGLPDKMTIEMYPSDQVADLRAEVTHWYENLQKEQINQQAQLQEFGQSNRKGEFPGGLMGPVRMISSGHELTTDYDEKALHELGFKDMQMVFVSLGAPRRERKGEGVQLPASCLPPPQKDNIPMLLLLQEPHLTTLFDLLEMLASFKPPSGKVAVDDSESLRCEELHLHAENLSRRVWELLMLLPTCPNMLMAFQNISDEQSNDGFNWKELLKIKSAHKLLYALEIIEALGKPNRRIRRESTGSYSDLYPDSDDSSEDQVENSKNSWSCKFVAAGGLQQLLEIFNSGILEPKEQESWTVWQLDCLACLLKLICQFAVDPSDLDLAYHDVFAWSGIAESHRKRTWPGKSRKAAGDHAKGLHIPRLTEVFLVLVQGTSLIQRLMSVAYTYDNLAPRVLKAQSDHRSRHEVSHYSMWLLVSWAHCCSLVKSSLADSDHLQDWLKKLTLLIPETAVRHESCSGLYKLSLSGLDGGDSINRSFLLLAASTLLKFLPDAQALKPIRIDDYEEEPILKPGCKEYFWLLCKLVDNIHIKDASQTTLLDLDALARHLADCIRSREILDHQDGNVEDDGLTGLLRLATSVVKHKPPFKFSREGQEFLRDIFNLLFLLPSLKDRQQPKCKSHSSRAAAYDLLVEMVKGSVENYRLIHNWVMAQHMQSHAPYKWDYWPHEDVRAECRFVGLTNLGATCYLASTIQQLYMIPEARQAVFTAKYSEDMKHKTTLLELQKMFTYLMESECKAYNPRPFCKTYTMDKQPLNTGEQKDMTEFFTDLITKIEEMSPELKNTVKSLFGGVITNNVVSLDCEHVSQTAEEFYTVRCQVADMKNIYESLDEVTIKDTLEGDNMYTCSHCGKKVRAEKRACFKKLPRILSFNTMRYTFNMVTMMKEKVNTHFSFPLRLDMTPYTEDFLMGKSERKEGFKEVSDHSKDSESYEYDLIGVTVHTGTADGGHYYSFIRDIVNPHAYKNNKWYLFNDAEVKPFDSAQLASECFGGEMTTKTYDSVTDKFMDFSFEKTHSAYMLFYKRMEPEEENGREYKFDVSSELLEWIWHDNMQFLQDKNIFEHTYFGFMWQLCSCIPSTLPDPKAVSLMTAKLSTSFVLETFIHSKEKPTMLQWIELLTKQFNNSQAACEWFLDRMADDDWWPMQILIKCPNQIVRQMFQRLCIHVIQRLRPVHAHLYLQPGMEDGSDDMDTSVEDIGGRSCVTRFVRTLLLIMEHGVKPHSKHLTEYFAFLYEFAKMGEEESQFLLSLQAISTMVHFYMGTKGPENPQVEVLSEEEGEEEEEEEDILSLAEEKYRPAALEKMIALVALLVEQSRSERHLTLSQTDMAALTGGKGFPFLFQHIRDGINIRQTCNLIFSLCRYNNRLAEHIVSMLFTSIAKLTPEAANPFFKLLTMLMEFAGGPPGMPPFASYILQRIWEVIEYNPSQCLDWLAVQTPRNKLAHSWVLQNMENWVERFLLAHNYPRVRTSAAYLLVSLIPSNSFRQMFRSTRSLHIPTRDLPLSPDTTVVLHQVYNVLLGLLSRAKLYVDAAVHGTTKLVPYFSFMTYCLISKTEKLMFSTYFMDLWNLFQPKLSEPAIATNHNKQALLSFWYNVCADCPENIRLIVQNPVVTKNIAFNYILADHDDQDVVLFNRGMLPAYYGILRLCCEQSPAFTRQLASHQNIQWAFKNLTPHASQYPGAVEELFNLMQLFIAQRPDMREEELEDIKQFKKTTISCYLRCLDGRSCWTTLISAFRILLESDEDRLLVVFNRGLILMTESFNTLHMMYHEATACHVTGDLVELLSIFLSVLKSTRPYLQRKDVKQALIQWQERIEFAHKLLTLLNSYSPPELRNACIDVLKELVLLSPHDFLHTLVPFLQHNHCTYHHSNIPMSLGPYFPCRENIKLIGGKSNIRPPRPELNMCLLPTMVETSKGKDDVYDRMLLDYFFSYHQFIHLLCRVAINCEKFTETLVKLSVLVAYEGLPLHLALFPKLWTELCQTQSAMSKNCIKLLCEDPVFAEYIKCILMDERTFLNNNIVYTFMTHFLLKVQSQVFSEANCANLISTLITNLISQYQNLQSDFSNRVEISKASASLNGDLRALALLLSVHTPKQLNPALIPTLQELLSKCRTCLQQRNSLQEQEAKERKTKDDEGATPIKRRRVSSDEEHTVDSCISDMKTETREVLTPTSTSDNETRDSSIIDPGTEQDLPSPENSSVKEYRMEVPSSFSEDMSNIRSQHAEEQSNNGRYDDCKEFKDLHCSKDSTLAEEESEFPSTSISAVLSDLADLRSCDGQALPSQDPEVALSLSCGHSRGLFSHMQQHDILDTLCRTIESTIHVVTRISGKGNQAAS

Cc1nc(CNC(=O)CCl)c2ccccn12.Cl
inactive: USP34 -0.0794 | USP36 -0.09 | USP38 -0.0607 | USP39 0.302 | USP4 -0.0724
